In the supplement of paper PMC8728848:
Only a selection was taken, and the strongest signals are over-represented in it overall.

Assays:
Test in all cases: glycan array binding signal (z-score within array); higher = stronger binding
Details in all cases: glycan notation: IUPAC condensed, linker removed
[1] = target: Fuc(a1-2)Gal
Procedure, shortened: (§1)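 The binding signal is a Z-score computed within each array. Data were drawn from 3228 arrays in the Consortium for Functional Glycomics database, restricted to those with a known protein sequence. Scores were averaged over arrays of the same protein sequence at different concentrations or buffers, and over linkers, and negative values can be taken as non-binding.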

[2] = target: Fuc(a1-2)Gal(b1-4)GlcNAc(b1-3)Gal(b1-4)GlcNAc
Procedure, shortened: as §1

[3] = target: Fuc(a1-2)Gal(b1-4)GlcNAc(b1-3)[Fuc(a1-2)Gal(b1-4)GlcNAc(b1-6)]GalNAc
Procedure, shortened: as §1

[4] = target: Fuc(a1-2)[Gal(a1-3)]Gal(b1-3)GlcNAc(b1-3)GalNAc
Procedure, shortened: as §1

[5] = target: Fuc(a1-2)[Gal(a1-3)]Gal(b1-4)GlcNAc(b1-2)Man(a1-3)[Fuc(a1-2)[Gal(a1-3)]Gal(b1-4)GlcNAc(b1-2)Man(a1-6)]Man(b1-4)GlcNAc(b1-4)GlcNAc
Procedure, shortened: as §1

[6] = target: Fuc(a1-2)[Gal(a1-4)]Gal(b1-4)GlcNAc
Procedure, shortened: as §1

[7] = target: Fuc(a1-2)[GalNAc(a1-3)]Gal
Procedure, shortened: as §1

[8] = target: Fuc(a1-2)[GalNAc(a1-3)]Gal(b1-3)GlcNAc(b1-3)GalNAc
Procedure, shortened: as §1

[9] = target: Fuc(a1-2)[GalNAc(a1-3)]Gal(b1-4)GlcNAc(b1-3)Gal(b1-4)GlcNAc
Procedure, shortened: as §1

[10] = target: Fuc(a1-2)[GalNAc(a1-3)]Gal(b1-4)GlcNAc(b1-3)GalNAc
Procedure, shortened: as §1

[11] = target: Fuc(a1-3)GlcNAc
Procedure, shortened: as §1

[12] = target: Fuc(a1-3)[Gal(b1-4)]GlcNAc(b1-2)Man
Procedure, shortened: as §1

[13] = target: Gal(a1-3)Gal(b1-3)GlcNAc(b1-6)GalNAc
Procedure, shortened: as §1

[14] = target: Gal(a1-3)Gal(b1-4)Glc
Procedure, shortened: as §1

[15] = target: Gal(b1-3)Gal
Procedure, shortened: as §1

[16] = target: Gal(b1-3)GalNAc(b1-3)Gal(a1-4)Gal(b1-4)Glc
Procedure, shortened: as §1

[17] = target: Gal(b1-3)GlcNAc(b1-2)Man(a1-3)[Gal(b1-3)GlcNAc(b1-2)Man(a1-6)]Man(b1-4)GlcNAc(b1-4)GlcNAc
Procedure, shortened: as §1

[18] = target: Gal(b1-3)GlcNAc(b1-3)Gal(b1-3)GlcNAc
Procedure, shortened: as §1

[19] = target: Gal(b1-3)GlcNAc(b1-3)Gal(b1-4)GlcNAc(b1-2)[Gal(b1-3)GlcNAc(b1-3)Gal(b1-4)GlcNAc(b1-6)]Man(a1-6)[Gal(b1-3)GlcNAc(b1-3)Gal(b1-4)GlcNAc(b1-2)Man(a1-3)]Man(b1-4)GlcNAc(b1-4)[Fuc(a1-6)]GlcNAc
Procedure, shortened: as §1

[20] = target: Gal(b1-4)GlcNAc(b1-2)Man(a1-3)[Gal(b1-4)GlcNAc(b1-2)Man(a1-6)]Man(b1-4)GlcNAc(b1-4)GlcNAc
Procedure, shortened: as §1

[21] = target: Gal(b1-4)GlcNAc(b1-2)Man(a1-6)[Man(a1-3)]Man(b1-4)GlcNAc(b1-4)GlcNAc
Procedure, shortened: as §1

[22] = target: Gal(b1-4)GlcNAc(b1-2)[Gal(b1-4)GlcNAc(b1-6)]Man(a1-6)[Gal(b1-4)GlcNAc(b1-2)Man(a1-3)]Man(b1-4)GlcNAc(b1-4)GlcNAc
Procedure, shortened: as §1

[23] = target: Gal(b1-4)GlcNAc(b1-3)Gal(b1-4)GlcNAc(b1-2)[Gal(b1-4)GlcNAc(b1-3)Gal(b1-4)GlcNAc(b1-6)]Man(a1-6)[Gal(b1-4)GlcNAc(b1-3)Gal(b1-4)GlcNAc(b1-2)Man(a1-3)]Man(b1-4)GlcNAc(b1-4)GlcNAc
Procedure, shortened: as §1

[24] = target: Gal(b1-4)GlcNAc(b1-3)Gal(b1-4)GlcNAc(b1-3)Gal(b1-4)GlcNAc
Procedure, shortened: as §1

[25] = target: Gal(b1-4)GlcNAc(b1-3)Gal(b1-4)GlcNAc(b1-3)Gal(b1-4)GlcNAc(b1-2)Man(a1-3)[Gal(b1-4)GlcNAc(b1-3)Gal(b1-4)GlcNAc(b1-3)Gal(b1-4)GlcNAc(b1-2)Man(a1-6)]Man(b1-4)GlcNAc(b1-4)GlcNAc
Procedure, shortened: as §1

[26] = target: Gal(b1-4)GlcNAc(b1-3)Gal(b1-4)GlcNAc(b1-3)Gal(b1-4)GlcNAc(b1-3)Gal(b1-4)GlcNAc(b1-2)Man(a1-3)[Gal(b1-4)GlcNAc(b1-3)Gal(b1-4)GlcNAc(b1-3)Gal(b1-4)GlcNAc(b1-3)Gal(b1-4)GlcNAc(b1-2)Man(a1-6)]Man(b1-4)GlcNAc(b1-4)[Fuc(a1-6)]GlcNAc
Procedure, shortened: as §1

[27] = target: Gal(b1-4)GlcNAc(b1-3)Gal(b1-4)GlcNAc(b1-3)Gal(b1-4)GlcNAc(b1-3)Gal(b1-4)GlcNAc(b1-2)[Gal(b1-4)GlcNAc(b1-3)Gal(b1-4)GlcNAc(b1-3)Gal(b1-4)GlcNAc(b1-3)Gal(b1-4)GlcNAc(b1-6)]Man(a1-6)[Gal(b1-4)GlcNAc(b1-3)Gal(b1-4)GlcNAc(b1-3)Gal(b1-4)GlcNAc(b1-3)Gal(b1-4)GlcNAc(b1-2)Man(a1-3)]Man(b1-4)GlcNAc(b1-4)[Fuc(a1-6)]GlcNAc
Procedure, shortened: as §1

[28] = target: Gal(b1-4)GlcNAc(b1-3)Gal(b1-4)GlcNAc(b1-3)Gal(b1-4)GlcNAc(b1-3)Gal(b1-4)GlcNAc(b1-3)Gal(b1-4)GlcNAc(b1-3)Gal(b1-4)GlcNAc(b1-2)Man(a1-3)[Gal(b1-4)GlcNAc(b1-3)Gal(b1-4)GlcNAc(b1-3)Gal(b1-4)GlcNAc(b1-3)Gal(b1-4)GlcNAc(b1-3)Gal(b1-4)GlcNAc(b1-3)Gal(b1-4)GlcNAc(b1-2)Man(a1-6)]Man(b1-4)GlcNAc(b1-4)GlcNAc
Procedure, shortened: as §1

B1: MtEccB1 (Mycobacterium tuberculosis H37Rv), O69734 (protein)
chain: MGLRLTTKVQVSGWRFLLRRLEHAIVRRDTRMFDDPLQFYSRSIALGIVVAVLILAGAALLAYFKPQGKLGGTSLFTDRATNQLYVLLSGQLHPVYNLTSARLVLGNPANPATVKSSELSKLPMGQTVGIPGAPYATPVSAGSTSIWTLCDTVARADSTSPVVQTAVIAMPLEIDASIDPLQSHEAVLVSYQGETWIVTTKGRHAIDLTDRALTSSMGIPVTARPTPISEGMFNALPDMGPWQLPPIPAAGAPNSLGLPDDLVIGSVFQIHTDKGPQYYVVLPDGIAQVNATTAAALRATQAHGLVAPPAMVPSLVVRIAERVYPSPLPDEPLKIVSRPQDPALCWSWQRSAGDQSPQSTVLSGRHLPISPSAMNMGIKQIHGTATVYLDGGKFVALQSPDPRYTESMYYIDPQGVRYGVPNAETAKSLGLSSPQNAPWEIVRLLVDGPVLSKDAALLEHDTLPADPSPRKVPAGASGAP
glycan array binding signal (z-score) [1]: -0.548 | glycan array binding signal (z-score) [2]: -0.199 | glycan array binding signal (z-score) [3]: -0.809 | glycan array binding signal (z-score) [4]: 0.379 | glycan array binding signal (z-score) [5]: -0.471 | glycan array binding signal (z-score) [6]: -1.08 | glycan array binding signal (z-score) [7]: -0.459 | glycan array binding signal (z-score) [8]: 0.901 | glycan array binding signal (z-score) [9]: -1.03 | glycan array binding signal (z-score) [10]: -0.767 | glycan array binding signal (z-score) [11]: -1.29 | glycan array binding signal (z-score) [12]: -0.707 | glycan array binding signal (z-score) [13]: -0.407 | glycan array binding signal (z-score) [14]: 0.359 | glycan array binding signal (z-score) [15]: 0.485 | glycan array binding signal (z-score) [16]: -0.784 | glycan array binding signal (z-score) [17]: 2.58 | glycan array binding signal (z-score) [18]: 0.213 | glycan array binding signal (z-score) [19]: 1.6 | glycan array binding signal (z-score) [20]: -1.33 | glycan array binding signal (z-score) [21]: 2.86 | glycan array binding signal (z-score) [22]: -0.552 | glycan array binding signal (z-score) [23]: 2.86 | glycan array binding signal (z-score) [24]: 2.06 | glycan array binding signal (z-score) [25]: 0.867 | glycan array binding signal (z-score) [26]: 1.01 | glycan array binding signal (z-score) [27]: 1.93 | glycan array binding signal (z-score) [28]: 2.86
